The other results are listed elsewhere or left out. Records with an inconclusive call do not appear. Activity calls are given as the source filed them. Calls come from the whole dose curve; as a rule, active = well fitted inhibition curve with a large enough effect; inconclusive = small, poorly fitted or top-dose-only effect; inactive = flat fitted curve, though single readings scatter.

The test is described as follows: qHTS of pediatric cancer cell lines to identify multiple opportunities for drug repurposing: Orthogonal 3D viability screen for SK-N-SH cells. Conditions: SK-N-SH 3D spheroid viability, PI/Hoechst imaging, 72 h. The text has this:
Drug repurposing or repositioning has been offered as a strategy for drug development in oncology programs. This approach has special potential for childhood cancers and other rare or orphan diseases, where the expected return on new drug development has been a disincentive to pharmaceuticals. […] In this project we exploit the poly-pharmacology of drugs to discover new indications via phenotypic screening of a panel of 19 well-characterized cell lines derived from solid tumors seen in children and adolescents. The goal is to identify approved drugs with previously unrecognized anticancer properties that has the potential to reveal new mechanisms and biological processes involved in carcinogenesis or drug resistance. We employed a titration-based paradigm (quantitative high-throughput screening or qHTS), where all compounds were tested at multiple concentrations for their effect on cell viability. Concentration-response curves (CRCs) were derived directly from the primary screen, and both potency and efficacy values were used to identify compounds with robust bioactivity profiles. […] These two assays will be used to validate active compounds and assess the correlation of compound's potency in 2D vs 3D cultures on selected cell lines. Assay Submitter: Nathalia J. Martinez, National Center for Advancing Translational Sciences, National Institutes of Health, Rockville, MD, USA; email: natalia.martinez@nih.gov Shen, M et al. Quantitative high-throughput phenotypic screening of pediatric cancer cell lines identifies multiple opportunities for drug repurposing. Oncotarget 2017 Dec 19;9(4):4758-4772. PMID 29435139.
The cells were obtained from University of North Carolina (UNC), Pediatric Preclinical Testing Program (PPT), and Coriell Institute (CI). qHTS viability in 3D culture: Cells were assayed in phenol red-free growth media at a density of 1,000 cells/well, with the exception of Daoy, and SH-N-SH which were assayed at 1,500 cells/ well. Thirty muL of cells were dispensed into 384-well, ULA, round bottom plates (Corning) using a Multidrop dispenser. Plates were spun down at 1,000 rpm for 1 min and incubated at 37 degrees C, 5% CO2, under a humidified atmosphere for either 24 (Daoy) or 48 hours (all other cell lines) to allow spheroid formation. Ninety-two nanoliter of compounds and controls (neutral control DMSO or positive control bortezomib at final concentrations of 0.5 µM) were subsequently transferred via GNF Pintool. Plates were sealed using a breathable seal (Diversified Biotech, Dedham, MA) and incubated for 72 hours at 37 degrees C. Spheroid viability was first determined by high-content imaging using Hoechst 33342 and Propidium Iodide (PI, ThermoFisher Scientific), followed by addition of CellTiter-Glo 3D (Promega). Specifically, 3 µL/well of PBS containing a 1:500 dilution of both dyes was dispensed using Multidrop. Dyes were incubated for 1 hour before imaging using the Celigo Image Cytometer. Then, 20 µl of CellTiter-Glo 3D were added per well. Plates were incubated for 30 min at RT on a VWR microplate shaker (300 rpm) and analyzed for luminescence intensity using a ViewLux High-throughput CCD imager equipped with clear filters. Image analysis was done using the Celigo Tumorsphere 1+2+3 application software as previously described. […] The data were exported to Excel, and the average fluorescent intensities were used to calculate the ratio of PI over Hoechst, which was used to quantify viability. […]
For the compound `CC1(C)O[C@@H]2C[C@@H]3[C@H]4C[C@@H](F)C5=CC(=O)C=C[C@]5(C)[C@@]4(F)[C@@H](O)C[C@]3(C)[C@]2(C(=O)CO)O1`, the Potency is 456 nM (active).
For `CC[C@]1(O)C[C@@H]2CN(CCc3c([nH]c4ccccc34)[C@@](C(=O)OC)(c3cc4c(cc3OC)N(C)[C@H]3[C@@](O)(C(=O)OC)[C@H](OC(C)=O)[C@]5(CC)C=CCN6CC[C@]43[C@@H]65)C2)C1`, the Potency is 90.9 nM (active).
Consider `COC(=O)Nc1nc2ccc(Sc3ccccc3)cc2[nH]1`, for which the Potency was 1620 nM (active).
In the case of `CC[C@H]1CN2CCc3cc(OC)c(OC)cc3[C@@H]2C[C@@H]1C[C@H]1NCCc2cc(OC)c(OC)cc21`, the Potency is 72.2 nM (active).
Take `CC(NCc1ccc2c(c1)nc(NC(=O)c1ccc(-c3cn[nH]c3)s1)n2CC(C)(C)O)C(C)(C)C` (stereo not given): the Potency is 204 nM (active).

(Values after PubChem BioAssay AID1347135 (National Center for Advancing Translational Sciences (NCATS), 2019).)
